From PubChem BioAssay (NCI) come the findings set out here.

A short description of assay [1]: NCI Yeast Anticancer Drug Screen. Data for the rad50 strain (AID 155).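 Further: 0% = growth of vehicle-only cultures of the same strain.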 The following applies: S. cerevisiae rad50 strain growth inhibition, stronger effect = higher value. The essentials: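 Inhibition values express reduced yeast growth in compound-treated cultures relative to vehicle-treated controls.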
Assay [2] can be described thus: NCI Yeast Anticancer Drug Screen. Data for the mec2-1 strain (AID 157). The following applies: S. cerevisiae mec2-1 strain, stronger effect = higher value. The essentials: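 Compounds were applied to mec2-1 yeast cells. Their growth was then compared with that of vehicle-treated cultures to give growth inhibition.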
A short description of assay [3]: NCI Yeast Anticancer Drug Screen. Data for the sgs1 mgt1 strain (AID 161).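 Further: 0% = growth of cultures given vehicle only.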 The settings on record: S. cerevisiae sgs1 mgt1 strain, stronger effect = higher value. In outline: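 Yeast cells carrying a defined DNA-repair defect were exposed to test compounds. Growth inhibition was measured relative to vehicle-treated controls.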
Assay [4] can be described thus: NCI Yeast Anticancer Drug Screen. Data for the cln2 rad14 strain (AID 165).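 Further: 0% = growth equal to vehicle treated cultures.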 The settings on record: S. cerevisiae cln2 rad14 strain, stronger effect = higher value. The essentials:
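Strain: cln2 rad14 yeast, altered in cell cycle control and DNA damage repair. Read-out: growth inhibition vs vehicle.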

Assay [5] in a line: NCI Yeast Anticancer Drug Screen. Data for the bub3 strain (AID 167). The following applies: S. cerevisiae bub3 mutant strain, stronger effect = higher value. In outline:
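Steps: expose the mutant yeast strain to compound; grow alongside vehicle-treated cultures; measure growth; express inhibition against the vehicle cultures.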

A short description of assay [6]: NCI Yeast Anticancer Drug Screen. Data for the mlh1 rad18 strain (AID 175). The settings on record: S. cerevisiae mlh1 rad18 strain growth inhibition, stronger effect = higher value. The essentials: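 A repair-deficient yeast strain is exposed to test compound, and growth is scored relative to vehicle-treated controls.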
[7] abbreviates: at 5.0 µM (retest, dose inferred, filed as 0.5).
Where [8] appears, read: at 50.0 µM (retest, dose inferred, filed as 5.0).

The panel holds about 79,000 compounds, 15% with a hit somewhere; the sample as a whole holds those more often. Values without a mark were called inactive. Activity calls are given as the source filed them. No stated cut-off is given here; in the data, active means growth inhibition above about 70%; inactive means the rest.

Regarding `O=C1C=CC(=O)C1=Cc1ccc(Cl)c(Cl)c1`, the growth inhibition in assay [1] (setting [7]) was 99% (active); in assay [1] (setting [8]), 99% (active); in assay [1] (at 50.0 µM), 98.8% (active); in assay [2] (setting [7]), 100% (active); in assay [2] (setting [8]) it was 99% (active); in assay [2] (at 50.0 µM), 98.9% (active). Besides, the growth inhibition in assay [3] (setting [7]) was 100% (active); in assay [3] (setting [8]) it was 98% (active); in assay [3] (at 50.0 µM) it was 98.7% (active); in assay [4] (setting [7]) it was 100% (active); in assay [4] (setting [8]) it was 99% (active); in assay [4] (at 50.0 µM), 99.2% (active). Also, the growth inhibition in assay [5] (setting [7]) was 100% (active); in assay [5] (setting [8]), 99% (active); in assay [5] (at 50.0 µM), 98.8% (active); in assay [6] (setting [7]), 100% (active); in assay [6] (setting [8]), 99% (active); in assay [6] (at 50.0 µM), 99% (active).
Consider `O=C1OC(c2cccc(Cl)c2)Sc2ccccc21` (configuration not stated), for which the growth inhibition in assay [1] (setting [7]) is 2%; in assay [1] (setting [8]), 86% (active); in assay [1] (at 50.0 µM), 51.7%; in assay [2] (setting [7]), 0%; in assay [2] (setting [8]), 60%; in assay [2] (at 50.0 µM) it was 19.4%. For the same compound, the growth inhibition was -12% in assay [3] (setting [7]); 56% in assay [3] (setting [8]); 36.2% in assay [3] (at 50.0 µM); -7% in assay [4] (setting [7]); 47% in assay [4] (setting [8]); -16.7% in assay [4] (at 50.0 µM). Moreover, the growth inhibition is 26% in assay [5] (setting [7]); 94% (active) in assay [5] (setting [8]); 83.2% (active) in assay [5] (at 50.0 µM); 0% in assay [6] (setting [7]); 78% (active) in assay [6] (setting [8]); 37.6% in assay [6] (at 50.0 µM).
On to `CC(C)SC(=S)Nc1cc(C(F)(F)F)ccc1Cl`, for which the growth inhibition was -2% in assay [1] (setting [7]); 99% (active) in assay [1] (setting [8]); 99.5% (active) in assay [1] (at 50.0 µM); 2% in assay [2] (setting [7]); 98% (active) in assay [2] (setting [8]); 99.7% (active) in assay [2] (at 50.0 µM). Besides, the growth inhibition in assay [3] (setting [7]) was 0%; in assay [3] (setting [8]) it was 100% (active); in assay [3] (at 50.0 µM) it was 99.6% (active); in assay [4] (setting [7]), -15%; in assay [4] (setting [8]), 98% (active); in assay [4] (at 50.0 µM), 99.4% (active). For the same compound, the growth inhibition was 2% in assay [5] (setting [7]); 91% (active) in assay [5] (setting [8]); 99.5% (active) in assay [5] (at 50.0 µM); 0% in assay [6] (setting [7]); 97% (active) in assay [6] (setting [8]); 99.5% (active) in assay [6] (at 50.0 µM).
As to `CC(C)=CCc1c2c(c3occ(-c4ccc(O)c(O)c4)c(=O)c3c1O)C=CC(C)(C)O2`, the growth inhibition in assay [1] (setting [7]) is 16%; in assay [1] (setting [8]), 90% (active); in assay [1] (at 50.0 µM), 90.8% (active); in assay [2] (setting [7]), 29%; in assay [2] (setting [8]) it was 95% (active); in assay [2] (at 50.0 µM), 94.1% (active). Also, the growth inhibition in assay [3] (setting [7]) was 9%; in assay [3] (setting [8]), 93% (active); in assay [3] (at 50.0 µM), 94.8% (active); in assay [4] (setting [7]) it was -25%; in assay [4] (setting [8]), 76% (active); in assay [4] (at 50.0 µM), 91.5% (active). Moreover, the growth inhibition in assay [5] (setting [7]) was -7%; in assay [5] (setting [8]), 94% (active); in assay [5] (at 50.0 µM), 89% (active); in assay [6] (setting [7]), -2%; in assay [6] (setting [8]), 90% (active); in assay [6] (at 50.0 µM) it was 90.8% (active).
For the compound `O=C(c1ccccc1)C1(C(=O)c2ccccc2)/C(=N\O)C2CCC1C2` (configuration not stated), the growth inhibition in assay [1] (setting [7]) was 7%; in assay [1] (setting [8]), 93% (active); in assay [1] (at 50.0 µM) it was 6.05%; in assay [2] (setting [7]), 1%; in assay [2] (setting [8]), 96% (active); in assay [2] (at 50.0 µM), 12.7%. Also, the growth inhibition is -2% in assay [3] (setting [7]); 95% (active) in assay [3] (setting [8]); 9.75% in assay [3] (at 50.0 µM); -2% in assay [4] (setting [7]); 94% (active) in assay [4] (setting [8]); 1.9% in assay [4] (at 50.0 µM). For the same compound, the growth inhibition in assay [5] (setting [7]) was 0%; in assay [5] (setting [8]), 95% (active); in assay [5] (at 50.0 µM) it was 53.1%; in assay [6] (setting [7]) it was 12%; in assay [6] (setting [8]) it was 93% (active); in assay [6] (at 50.0 µM), 13.7%.
For the compound `CN(C)C(=S)Oc1ccc(C(C)(C)C)cc1`, the growth inhibition is -156% in assay [1] (setting [7]); -68% in assay [1] (setting [8]); 50.9% in assay [1] (at 50.0 µM); -53% in assay [2] (setting [7]); -59% in assay [2] (setting [8]); -14.4% in assay [2] (at 50.0 µM). The growth inhibition was -65% in assay [3] (setting [7]); -47% in assay [3] (setting [8]); 40.5% in assay [3] (at 50.0 µM); -72% in assay [4] (setting [7]); -68% in assay [4] (setting [8]); -34.7% in assay [4] (at 50.0 µM). For the same compound, the growth inhibition in assay [5] (setting [7]) was -65%; in assay [5] (setting [8]) it was -27%; in assay [5] (at 50.0 µM), 60.4%; in assay [6] (setting [7]) it was -129%; in assay [6] (setting [8]) it was -123%; in assay [6] (at 50.0 µM) it was 29.1%.
In the case of `COc1cccc2nc3c(C(=O)NCCN(C)C)cccc3cc12`, the growth inhibition is 60% in assay [1] (setting [7]); 94% (active) in assay [1] (setting [8]); 81.7% (active) in assay [1] (at 50.0 µM); 15% in assay [2] (setting [7]); 43% in assay [2] (setting [8]); 15.9% in assay [2] (at 50.0 µM). The growth inhibition is 24% in assay [3] (setting [7]); 56% in assay [3] (setting [8]); 10.4% in assay [3] (at 50.0 µM); 15% in assay [4] (setting [7]); 49% in assay [4] (setting [8]); -7.1% in assay [4] (at 50.0 µM). Besides, the growth inhibition in assay [5] (setting [7]) is 22%; in assay [5] (setting [8]), 47%; in assay [5] (at 50.0 µM) it was -50.6%; in assay [6] (setting [7]), 24%; in assay [6] (setting [8]) it was 65%; in assay [6] (at 50.0 µM) it was 0.05%.
In the case of `OC(CN1CCc2ccccc2C1)c1ccc2ccccc2c1` (configuration not stated), the growth inhibition in assay [1] (setting [7]) was 23%; in assay [1] (setting [8]) it was 64%; in assay [1] (at 50.0 µM), 86.5% (active); in assay [2] (setting [7]), 18%; in assay [2] (setting [8]), 58%; in assay [2] (at 50.0 µM), 50.5%. The growth inhibition in assay [3] (setting [7]) is 34%; in assay [3] (setting [8]) it was 86% (active); in assay [3] (at 50.0 µM) it was 88.5% (active); in assay [4] (setting [7]), 26%; in assay [4] (setting [8]), 58%; in assay [4] (at 50.0 µM), 68.3%. The growth inhibition is 36% in assay [5] (setting [7]); 93% (active) in assay [5] (setting [8]); 94.6% (active) in assay [5] (at 50.0 µM); 25% in assay [6] (setting [7]); 82% (active) in assay [6] (setting [8]); 45.3% in assay [6] (at 50.0 µM).
For `O=C1/C(=C/c2cccc([N+](=O)[O-])c2)Sc2scc(-c3ccc([N+](=O)[O-])cc3)[n+]21`, the growth inhibition in assay [1] (setting [7]) was 7%; in assay [1] (setting [8]), 97% (active); in assay [1] (at 50.0 µM), 85.2% (active); in assay [2] (setting [7]), -3%; in assay [2] (setting [8]), 98% (active); in assay [2] (at 50.0 µM), 62%. Further, the growth inhibition in assay [3] (setting [7]) is 6%; in assay [3] (setting [8]), 97% (active); in assay [3] (at 50.0 µM) it was 94.9% (active); in assay [4] (setting [7]), -15%; in assay [4] (setting [8]), 97% (active); in assay [4] (at 50.0 µM), 59.1%. The growth inhibition is -18% in assay [5] (setting [7]); 98% (active) in assay [5] (setting [8]); 93.1% (active) in assay [5] (at 50.0 µM); 11% in assay [6] (setting [7]); 97% (active) in assay [6] (setting [8]); 93.8% (active) in assay [6] (at 50.0 µM).
